Out of some 2,000 compounds screened, about 170 (8.5%) were called active.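 The calls were made as follows: active = average inhibition above the solvent-only control mean plus 3 SD (cut at about 6% in these data); inactive = the rest.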 The list is a sample of the results.

This experiment is described as follows: 535nm fluorescence optical interference, confirmation, artefact control for HGIII-sPLA2 inhibitor project, biochemical, QFRET (AID 743282).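 Also: 0% = DMSO with substrate plus product and 100% = DMSO with substrate alone.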 As to conditions: BODIPY FL product fluorescence interference, at 12.2 µM, stronger effect = higher value.
A word on the inhibition: it is the drop in the measured response relative to a control, in per cent. For the compound `O=C(NC(=S)Nc1ncccn1)c1ccccc1Br`, the inhibition is -4.76% (inactive).

For the compound `COc1ccc(Cl)cc1C(=O)NNC(=S)NC1CCCC1`, the inhibition was 3.94% (inactive).

`CC(=O)NC(c1cccs1)c1cc(Br)c2cccnc2c1O` (stereo not given): the inhibition was 1.21% (inactive).

On to `NS(=O)(=O)c1ccc(CCNC(=O)NC2CCCCC2)cc1`, for which the inhibition was -4.36% (inactive).

Consider `CC(C)(C)c1cc2cccnc2n1Cc1cccc(F)c1`, for which the inhibition was -9.11% (inactive).

As for `O=C(CCl)NNc1cccc(Cl)n1`, the inhibition is 113% (active).

In the case of `Nc1[nH]c(C(=O)c2ccccc2)c(-c2ccc(Br)cc2)c1C(=O)NC1CC1`, the inhibition is -0.53% (inactive).

Regarding `Cc1c(C(=O)N/N=C/c2ccccc2)[nH]c2c([N+](=O)[O-])cccc12`, the inhibition was -10.6% (inactive).

Regarding `CC(=O)c1nnn(-c2ccc(Cl)cc2C#N)c1C`, the inhibition is -6.79% (inactive).

Take `CN(CC(=O)Nc1ccc(N2CCOCC2)cc1)CC(=O)Nc1ccccc1[N+](=O)[O-]`: the inhibition is -3.73% (inactive).

As for `CN(C)S(=O)(=O)c1cccc(NC(=S)N/N=C/C(=O)c2ccccc2)c1`, the inhibition is 5.77% (inactive).

On to `Cc1cccc(-n2cnc(C(=O)NNC(=S)Nc3ccccc3)c2)n1`, for which the inhibition is -2.38% (inactive).

On to `O=C(N/N=C/c1cc(Cl)cc([N+](=O)[O-])c1O)C(O)(c1ccccc1)c1ccccc1`, for which the inhibition was 5.59% (inactive).

As to `CC(=O)/C(=N\Nc1ccc(Cl)cc1Cl)Sc1cccc2cccnc12`, the inhibition is -6.02% (inactive).

Take `N=C(N)SCc1cccc2ccccc12`: the inhibition was -8.26% (inactive).

As to `Cc1[nH]c(N)nc(=S)c1CCCNc1ccccc1`, the inhibition was 0.28% (inactive).

Turning to `C/C(=N\NC(=O)CSc1nc2ccccc2c(=O)n1-c1ccccc1C)c1cccs1`, the inhibition is -14.6% (inactive).

For the compound `Cc1cccc(NC(=S)NCCN(C2CCCCC2)C2CCCC2)c1`, the inhibition was -19.9% (inactive).

On to `NC[C@H](Cc1ccccc1)NCCc1cc(C(F)(F)F)cc(C(F)(F)F)c1`, for which the inhibition is -15.8% (inactive).

For the compound `COc1ccnc(NC(=S)N2CCN(c3ncc(C(F)(F)F)cc3Cl)CC2)c1`, the inhibition is -6.49% (inactive).

On to `CC1=CC(C)(C)NC(=S)N1c1ccccc1`, for which the inhibition was -3.33% (inactive).

`O=C(NNC(=S)NC1CC2CCC1C2)c1ccc(Cl)cc1` (stereo not given): the inhibition was 0.11% (inactive).

Consider `CCOc1ccc(/C=N/NC(N)=S)cc1`, for which the inhibition is -2.77% (inactive).

As to `Cc1c(NC(=S)NCc2ccc(F)cc2)cccc1[N+](=O)[O-]`, the inhibition was -0.65% (inactive).

On to `Cc1ccc(S(=O)(=O)N2CCOCC2)cc1C(=O)NC(=S)N(Cc1ccccc1)C(C)C`, for which the inhibition was -1.68% (inactive).

In the case of `COCCCNC(=O)CNC(=S)N(Cc1cc(OC)c(OC)c(OC)c1)C1CCCC1`, the inhibition was -10.5% (inactive).

With `CCOc1ccc2[nH]c(=S)sc2c1`, the inhibition is -2.18% (inactive).

For the compound `CC(C)c1cc(C(=O)N/N=C/c2ccoc2)c(O)c(C(C)C)c1`, the inhibition was 4.05% (inactive).

For `CCN(CC(=O)NC1CCS(=O)(=O)C1)S(=O)(=O)c1ccccc1` (stereo not given), the inhibition is -0.3% (inactive).

In the case of `Nc1ccc2c(c1)C(O)c1ccc(Cl)cc1-2` (stereo not given), the inhibition was 7% (active).

As to `CCOC(=O)C1(Cc2cccc(OC)c2)CCCN(C(=O)CCSC)C1` (stereo not given), the inhibition was -20.8% (inactive).

As to `COC(=O)C(C)n1cnc2c(nnn2-c2ccc(F)cc2)c1=O` (stereo not given), the inhibition is -6.41% (inactive).

For `S=c1[nH]nc(-c2ccco2)n1/N=C/c1ccccc1`, the inhibition is -0.08% (inactive).

Consider `CN(C)c1ccc(NC(=O)NC2CCCCN(Cc3ccc(Cl)cc3)C2=O)cc1` (stereo not given), for which the inhibition is -5.22% (inactive).

`CC(C)(c1ccccc1)c1ccc(OCCN)cc1`: the inhibition was -22.1% (inactive).

Turning to `Cc1cccc(N2CCN(c3ccc(NC(=O)/C=C\C(=O)O)cc3)CC2)c1`, the inhibition was 3.01% (inactive).

As for `COc1ccccc1OCCn1c(SCC(N)=O)nc2ccccc21`, the inhibition is -8.97% (inactive).

Consider `Cc1cc(NCCc2c[nH]c3ccccc23)ccc1Oc1cccnc1`, for which the inhibition is -3% (inactive).

In the case of `CC(C)c1ccc(Nc2nnc(SCC(=O)c3nnc(-c4ccccc4)o3)s2)cc1`, the inhibition is -8.04% (inactive).

As for `S=C(NNC(=S)NC1CC2CCC1C2)NC1CC2C=CC1C2` (stereo not given), the inhibition is 3.69% (inactive).

`Cn1c2c(c(=O)n(C)c1=O)C1c3ccccc3OCC1C(C)(C)O2` (stereo not given): the inhibition was -3.5% (inactive).

Consider `CCCCn1c(N)c(N(CCOC)C(=O)COc2c(C)cccc2C)c(=O)[nH]c1=O`, for which the inhibition is -7.38% (inactive).

For the compound `Cc1cc(-c2n[nH]c(=S)n2-c2ccc(C)c(C)c2)no1`, the inhibition is 2.66% (inactive).

Consider `CC[C@]1(O)C[C@@H]2CN(CCc3c([nH]c4ccccc34)[C@@](C(=O)OC)(c3cc4c(cc3OC)N(C)[C@H]3[C@@](O)(C(=O)OC)[C@H](OC(C)=O)[C@]5(CC)C=CCN6CC[C@]43[C@@H]65)C2)C1`, for which the inhibition was -25% (inactive).

On to `COc1cc(NS(=O)(=O)c2ccc3ccccc3c2)c2ncccc2c1`, for which the inhibition was 5.89% (inactive).

For `CC(=O)Oc1ccc2c(c1)C(=O)c1ccccc1C2=O`, the inhibition was -2.62% (inactive).

For the compound `CCCCOc1ccc(CSC(=N)N)cc1[N+](=O)[O-]`, the inhibition is -15.6% (inactive).

As for `CCc1cccc(CC)c1NC(=S)NCc1ccc2[nH]c(C)cc2c1`, the inhibition is -0.12% (inactive).

As to `N#CC1(Nc2ccc(-c3ccc(Cl)cc3)cc2)CCCC1`, the inhibition is 6.64% (active).

Regarding `COc1cc(/C=N/n2c(C)n[nH]c2=S)ccc1OCc1ccccc1`, the inhibition is -3.5% (inactive).

As for `Cc1cccc(C)c1NC(=O)CN1C(=O)C(C)Oc2ccccc21` (stereo not given), the inhibition is -4.96% (inactive).

For `Cc1cc(-n2nc(C)cc2C)n2ncc(-c3ccccc3)c2n1`, the inhibition was -10.6% (inactive).

In the case of `NC(c1csc(NC(=O)Nc2ccccc2Oc2ccccc2)n1)c1ccccc1Cl` (stereo not given), the inhibition was 4.15% (inactive).

On to `O=C(NN1C(=O)C2C3C=CC(C3)C2C1=O)c1ccco1` (stereo not given), for which the inhibition is -5.42% (inactive).

Turning to `Oc1ccc2ccccc2c1N=Nc1nccs1`, the inhibition was 18.1% (active).

For the compound `COc1cccc(NC(C)=[N+](C)CCNS(=O)(=O)c2ccc(Cl)cc2)c1`, the inhibition is -14.7% (inactive).

Take `COc1ccc2c(c1)c(=Cc1ccc(N(C)C)cc1)c1cc(-c3ccccc3)[n+](C)n12`: the inhibition is -26.7% (inactive).

`COc1ccc(C(=O)NC(=S)NNC(=O)c2c(-c3ccccc3)noc2C)cc1`: the inhibition was -3.7% (inactive).

For `CCN(Cc1ccccc1)C(=O)CN1C(=S)NC(C)(C)CC1C` (stereo not given), the inhibition is -7.34% (inactive).

For `COc1ccc(C(N)c2csc(NC(=O)Nc3cccc(C(F)(F)F)c3)n2)cc1` (stereo not given), the inhibition was 5.13% (inactive).

With `Cc1nnc(Sc2nc3c(c(=O)[nH]c(=O)n3C)n2Cc2ccccc2)s1`, the inhibition was -6.93% (inactive).

As for `CCOC12CC(C)(C)CC(C)(CC3=C1C(=O)CC(C)(C)C3)C2` (stereo not given), the inhibition was -12.7% (inactive).

For `Cc1sc2nc(SCC(=O)c3ccc(O)c(O)c3)n(Cc3ccco3)c(=O)c2c1C`, the inhibition is 0.57% (inactive).

On to `O=C(COc1ccc(S(=O)(=O)NCc2ccccc2)cc1)N1CCOCC1`, for which the inhibition was -4.58% (inactive).

Turning to `CC(C(=O)Nc1ccccc1-c1ccccc1)N1CCOCC1` (stereo not given), the inhibition was -7.3% (inactive).

For `C=CCNc1scc(-c2ccccc2)[n+]1CC=C`, the inhibition is -8.41% (inactive).

On to `CCOc1ccc(Br)cc1CSC(=N)N`, for which the inhibition was -9.39% (inactive).

On to `COc1ccccc1OCC(=O)OCn1c(SC)nnc(C)c1=O`, for which the inhibition was 0.95% (inactive).

`O=C(/C=C/c1c(Cl)cccc1Cl)NCc1ccccc1`: the inhibition is -0.31% (inactive).

With `Cc1ccc2sc(NNC(=O)c3ccc4c(c3)OCCO4)nc2c1C`, the inhibition is 3.21% (inactive).

In the case of `Cc1c(Cl)cccc1NC(=S)NCc1ccc2c(c1)OCO2`, the inhibition is 0.14% (inactive).

For the compound `CSc1ccc(NC(=O)/C=C/C(=O)O)cc1`, the inhibition was -8.22% (inactive).

As for `C#CCCCc1nc2ccccc2c(=O)n1N`, the inhibition was -6.82% (inactive).

In the case of `CSC1=NN(c2ccccc2)CN(c2ccccc2)N1C`, the inhibition is 4.75% (inactive).

Turning to `CCCCCCCCCCOC(=O)C[N+](C)(C)CC1CCCCC1O` (stereo not given), the inhibition is -19.3% (inactive).

On to `COc1cc(OC)cc(C2=Cc3ccccc3C(CC(=O)c3ccco3)N2c2ccc(-c3cnc(OC)nc3)cc2)c1` (stereo not given), for which the inhibition is -14% (inactive).

Consider `O=C(NNC(=S)Nc1ccc(F)cc1)[C@H]1C[C@@H]1c1ccccc1`, for which the inhibition is 1.83% (inactive).

As to `Cc1ccc(C2Nc3ccccc3C(=O)N2CCN2CCNC2=O)cc1` (stereo not given), the inhibition was -4.79% (inactive).

For `C/C(=N\Nc1ccc(Cl)nn1)c1ccccc1O`, the inhibition is 1.8% (inactive).

As to `O=C(NNc1ccccn1)c1ccc(Cl)nc1`, the inhibition was 34% (active).

In the case of `COCCn1c(SCC(=O)Nc2cc(OC)ccc2OC)nc2c(c1=O)SC(C)C2` (stereo not given), the inhibition was -17.4% (inactive).

As for `COc1ccc(C(=O)NNC(=S)NC(=O)c2ccccc2)cc1`, the inhibition is -1.93% (inactive).

For the compound `CC(NC(=O)COC(=O)Cn1cc(C(F)(F)F)ccc1=O)c1ccccc1` (stereo not given), the inhibition was -1.38% (inactive).

On to `Cc1ccc(C2CC(c3cccc(C)c3)n3nc(N)nc3N2)cc1` (stereo not given), for which the inhibition is -10.8% (inactive).

Regarding `CCOC(=O)NC(=O)/C(C#N)=C\c1ccccc1`, the inhibition was -4.97% (inactive).

For `Cc1ccccc1NC(=O)C1CCN(c2ncccn2)CC1`, the inhibition is -0.85% (inactive).

Take `CCCCn1c(=S)[nH]c2ccccc2c1=O`: the inhibition is -2.71% (inactive).

Regarding `COc1ccc(C(=O)Nc2sc(C)c(C)c2CN2CCOCC2)cc1`, the inhibition is -13.2% (inactive).

Regarding `O=C1C(=O)N(Cc2ccc(-c3ccsc3)cc2)c2ccc(OC(F)(F)F)cc21`, the inhibition is 4.49% (inactive).

For the compound `Nc1ccc(Nc2ccccc2)cc1`, the inhibition was 1.54% (inactive).

In the case of `C/C(=N/NC(=O)c1cc(Cl)ccc1O)C12CC3CC(CC(C3)C1)C2`, the inhibition is -3.29% (inactive).

Consider `Cn1cc(Cl)c(C(=O)NNC(=S)Nc2cccc(Cl)c2)n1`, for which the inhibition is 0.3% (inactive).

Consider `Cc1ccc(NC(=S)NNC(=O)CSc2nnc(SCc3ccccc3Cl)s2)cc1`, for which the inhibition is 0.65% (inactive).

Consider `CCc1cc(-c2n[nH]c(=S)n2CC(C)C)cs1`, for which the inhibition is -0.76% (inactive).

Consider `C=CCn1c(C23CC4CC(CC(C4)C2)C3)n[nH]c1=S`, for which the inhibition is -2.58% (inactive).

On to `O=C(OC12CC3CC(CC(C3)C1)C2)c1ccc(NCc2cc(O)ccc2O)cc1`, for which the inhibition is 12.9% (active).

As for `CCNC(=S)Nc1ccc(OC(F)(F)F)cc1`, the inhibition is 0.41% (inactive).

For `O=C(NNC(=S)Nc1ccc(Br)cc1Cl)c1ccco1`, the inhibition is 3.75% (inactive).

Take `O=C(CSc1nc2ccccc2n1Cc1ccccc1)NNC(=S)Nc1ccccc1`: the inhibition was -3.82% (inactive).

As to `Brc1ccccc1C1Nc2cccc3cccc(c23)N1`, the inhibition was 16.4% (active).

Regarding `NC(Cc1ccccc1)c1csc(Nc2cc(Oc3ccccc3)ncn2)n1` (stereo not given), the inhibition was -10.4% (inactive).

As for `COc1ccc(NC(=O)C2C3C=CC(C3)C2C(=O)NCc2ccccn2)c(OC)c1` (stereo not given), the inhibition was -6.28% (inactive).

On to `Cc1ccc(-c2csc(NNC(=O)c3ccccc3)n2)cc1`, for which the inhibition is 6.07% (active).

Regarding `CC(C)=CCCC1(C)C=Cc2c(ccc3c2[nH]c2cc(O)c(C)cc23)O1` (stereo not given), the inhibition is 8.94% (active).

For the compound `C/C(=N\NC(=S)Nc1ccc(C)cc1)c1cc2ccccc2o1`, the inhibition was -2.09% (inactive).

With `CC(C)CC(=O)NC(=S)NNC(=O)c1cccc([N+](=O)[O-])c1`, the inhibition is -0.46% (inactive).

`CC(Oc1ccc2ccccc2c1)C(=O)NNC(=S)NC(=O)c1ccco1` (stereo not given): the inhibition was -3.72% (inactive).

`c1ccc(C2=Nc3cccc4cccc(c34)N2)cc1`: the inhibition was 11.4% (active).

As to `O=C(Nc1cccc(F)c1)c1cc(-c2ccco2)nc2ccccc12`, the inhibition is 4.81% (inactive).

For the compound `O=C(NNC(=S)NC1CCCCC1)c1ccccc1Cl`, the inhibition is -4.68% (inactive).

These data come from PubChem BioAssay AID743282 (The Scripps Research Institute Molecular Screening Center, 2014).
